Source: PubChem
Rpn11 block = blocks the human proteasome subunit Rpn11 | human 26S proteasome, Ub4-pepOG fluorescence polarization; 20S core pre-blocked with epoxomicin | inhibition, % at 20 µM | 0.59% of 360,000 active | AID 588493 | O00487;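 active = inhibition at 20 µM, scaled to each plate's controls, above about 33%, limit read from the data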
Target sequence (O00487 whole entry, looked up): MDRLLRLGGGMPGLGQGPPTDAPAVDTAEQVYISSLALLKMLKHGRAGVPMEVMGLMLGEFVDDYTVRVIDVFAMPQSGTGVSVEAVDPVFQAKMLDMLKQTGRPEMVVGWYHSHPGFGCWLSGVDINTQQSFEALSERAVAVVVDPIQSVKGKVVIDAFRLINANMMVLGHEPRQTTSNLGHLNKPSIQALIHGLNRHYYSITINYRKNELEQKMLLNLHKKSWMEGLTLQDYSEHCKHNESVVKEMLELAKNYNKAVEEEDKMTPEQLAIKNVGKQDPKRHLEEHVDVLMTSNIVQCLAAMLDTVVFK
CTSL1 counter = counter-screen for PFM18AAP inhibitors: inhibitors of F. hepatica cathepsin L1; 0.49% of 300,000 active; recombinant F. hepatica cathepsin L1, Z-Leu-Arg-MCA fluorescence; AID 1906; inhibition, % at 5.96 µM;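 active = inhibition above the mean of all tested compounds plus 3 SD, set per screening campaign, cut at about 17% in these data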;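 also: 0% = plate median of test compound wells and 100% = 1 µM Z-Phe-Ala-diazomethylketone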
PHOSPHO1 block = PHOSPHO1 (human) inhibition; Q8TCT1; recombinant PHOSPHO1, absorbance phosphatase assay; inhibition, % at 13.3 µM; 1.1% of 290,000 active; AID 1565; in the data active = inhibition above about 60%
TPT1 inhibitor = C. albicans TPT1 enzyme inhibition. 0.81% of 300,000 active. recombinant caTPT1, FP RNA substrate dephosphorylation. inhibition, % at 5 µM;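 active = inhibition above the mean of all tested compounds plus 3 SD, set per screening campaign, cut at about 24% in these data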;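 also: plate controls were DMSO alone for no effect and ferristatin control at 100 nM for full effect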
CendR NRP1 mod = alters CendR peptide binding to human NRP-1; FAM-RPARPAR peptide binding to NRP-1, fluorescence polarization; AID 602438; O14786; 0.85% of 360,000 active; inhibition, % at 25 µM;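 active = inhibition or corrected inhibition above about 18%, plus a signal ratio from 0.5 to 1.5, limit read from the data, passing the limit was not always enough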
HNF4A DNA FP = change in binding of human HNF4 alpha to DNA | activity change, % at 10 µM | HNF4a-FITC DNA binding, fluorescence polarization, 1 h | 0.3% of 360,000 active; in the data active = activity change above about 30%, passing the limit was not always enough
caTPT1 confirm = TPT1 (C. albicans) inhibition, confirmation | inhibition, % at 5 µM | shares compounds with TPT1 inhibitor | 74% of 2,400 active | recombinant caTPT1, fluorescence polarization, RNase T1 coupled | AID 2149;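 active = inhibition above the primary screen limit, the mean inhibition of all tested compounds plus 3 SD, cut at about 25% in these data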
RNase T1 counter = counter-screen for TPT1 inhibitors: inhibitors of Aspergillus oryzae RNase T1; 83% of 2,400 active; shares compounds with TPT1 inhibitor; inhibition, % at 5 µM; RNase T1 cleavage, fluorescence polarization, 1536-well;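 active = inhibition above the solvent-only control well mean plus 3 SD, limit set per screening run, cut at about 23% in these data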;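 also: plate controls were DMSO wells with enzyme for no effect and wells without RNase T1 for full effect; inhibitors block cleavage so intact labeled substrate keeps polarization high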
Target sequence (P00651 whole entry, looked up): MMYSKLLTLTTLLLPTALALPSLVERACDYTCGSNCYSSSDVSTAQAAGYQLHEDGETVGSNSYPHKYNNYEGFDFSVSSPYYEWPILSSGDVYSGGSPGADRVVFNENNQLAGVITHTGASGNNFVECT
The depositor's hits bear a star; · = not tested or not shown; + = active, no number. Hits are enriched below; roughly 3.3% of the tested compounds scored in any of these assays.

SMILES	Rpn11 block	CTSL1 counter	PHOSPHO1 block	TPT1 inhibitor	CendR NRP1 mod	HNF4A DNA FP	caTPT1 confirm	RNase T1 counter
Cc1ccc(OCCNC(=O)c2cc(C3CC3)nc3c2cnn3C(C)C)cc1	8.7	·	·	·	8.3	-1.5	·	·
O=C(Nc1ccc(S(=O)(=O)Nc2nccs2)cc1)c1ccc(=O)[nH]c1	26.2	-3.2	43.9	35.6*	-61.2	-1.7	37.4*	50.9*
O=C1N/C(=C/c2ccc(N3CCOCC3)o2)C(=O)N1c1cccc(Cl)c1	65.0*	2.1	51.4	81.8*	-92.0	127.0	168.3*	166.0*
CCOC(=O)c1c(NC(=O)COC(=O)c2cnccn2)sc(C(=O)NC)c1C	-2.3	-8.0	·	0.2	-9.9	1.3	·	·
CCOc1ccc(Br)cc1S(=O)(=O)Nc1nc(CN2CCOCC2)nc2sc(C)c(C)c12	24.5	1.7	26.1	31.1*	-35.1	4.8	27.2*	35.0*
CC(C)[C@H](NC(=O)[C@@H]1Cc2ccccc2CN1)C(=O)NC1CCCCC1	0.2	0.2	32.4	1.0	-2.2	2.3	·	·
O=C(CN(C(=O)c1csnn1)c1ccccc1C(F)(F)F)NCc1ccccc1	-3.5	0.2	23.7	0.6	4.5	-0.8	·	·
Cc1ccc(C)c(S(=O)(=O)c2c(C)cc(C)[nH]c2=O)c1	-0.9	1.6	15.0	-2.0	-4.3	-3.8	·	·
Clc1ccc(Cn2c(/C=C/c3ccco3)nc3ccccc32)cc1	·	0.4	-3.3	29.1*	-89.9	25.4	33.7*	46.4*
COc1cc(NC(=O)c2ccc(C)cc2C)ccc1NC(=O)c1cccs1	1.5	3.2	18.8	-3.1	6.2	1.3	·	·
CN(C(=O)C1CCC(=O)N(C2CC2)C1)C1CCCCC1 (centres undefined)	-5.3	-2.4	52.7	-0.4	7.2	-0.7	·	·
N#C/C(=C/c1ccc(-c2ccccc2)o1)c1nc(-c2cccs2)cs1	·	2.3	-14.6	130.8*	130.8	16.6	124.2*	113.6*
COc1cccc(C(=O)NC(=O)Nc2cc(C)on2)c1	2.4	-1.7	36.5	27.1*	2.2	0.4	12.1	17.5
O=C(CSc1nnc2scc(-c3ccccc3)n12)N1CCN(Cc2ccccc2)CC1	-1.1	-11.9	-23.9	1.2	-1.3	-2.9	·	·
CCOc1ccccc1C(=O)n1nc2nc(C)cc(C)c2c1N	1.7	-1.3	29.1	44.3*	-10.3	-1.3	2.7	6.8
Nc1c(C(=O)Nc2ccc(F)cc2)sc2nc(-c3ccco3)ccc12	22.8	3.3	35.3	28.0*	-36.7	14.4	24.6*	33.5*
C[C@@]12C(=O)N(CC3CCCO3)CC(=O)N1[C@H]1c3ccccc3OC[C@@H]1[C@@H]2c1ccccc1 (some centres undefined)	1.0	·	·	·	14.0	-5.9	·	·
O=C1N/C(=N\S(=O)(=O)Cc2ccccc2)S/C1=C/c1cc([N+](=O)[O-])ccc1O	·	6.8	11.5	68.5*	-209.7	4.1	75.2*	80.1*
CCS(=O)(=O)c1nn2c(N)c(/C=C3/C=CC(=O)C(OC)=C3)c(=O)nc2s1	·	6.9	-6.8	34.8*	-172.1	31.4	86.1*	91.7*
COc1ccccc1C(=O)NC(C)C(c1cccs1)N1CCOCC1 (centres undefined)	-5.1	-0.8	13.2	-1.4	-1.8	1.3	·	·
O=C(O)C(=O)/C(=C\c1ccc(Cl)cc1)c1ccc2ccccc2n1	27.2	-2.7	24.1	40.5*	1.5	13.3	35.3*	48.7*
CCCC1=[N+](CC(=O)c2ccc(Br)cc2)CCn2cccc21	·	3.3	-32.8	118.0*	-12.1	7.4	8.9	18.4
COc1cc(N=Nc2cccc(S(N)(=O)=O)c2)c2ccccc2c1N	91.7*	1.4	33.4	89.3*	-77.2	25.0	44.0*	53.7*
Cc1ccn(CC(=O)N2CCCC(N3CCN(c4ccccc4F)CC3)C2)n1 (centres undefined)	-1.6	·	-6.7	·	17.1	2.5	·	·
CSc1cccc(NC(=O)NCc2cccc(CNC(=O)Nc3cccc(SC)c3)c2)c1	1.8	-0.3	29.8	50.6*	-0.5	1.4	4.3	6.2
SMILES	Rpn11 block	CTSL1 counter	PHOSPHO1 block	TPT1 inhibitor	CendR NRP1 mod	HNF4A DNA FP	caTPT1 confirm	RNase T1 counter
CCOc1ccc(C(=O)CCC(=O)NCC(=O)Nc2ccc(F)c(F)c2F)cc1	0.7	·	·	·	11.8	1.8	·	·
COc1cc(/C=N/NC(=O)c2sc(N)c(C#N)c2C)ccc1O	-0.3	3.9	26.1	54.2*	2.6	2.1	2.3	9.7
Cn1cccc1CC(=O)N/N=C/C=C/c1ccccc1	1.6	2.0	-18.8	0.2	-4.0	9.0	·	·
N#CC1=C(N)SC(N)=C(C#N)C1c1ccnc2ccccc12	·	3.9	76.4*	102.8*	-179.0	38.6*	74.4*	84.5*
COc1ccc(C(=O)OCC(=O)Nc2cccc(S(=O)(=O)NC3=NCCCCC3)c2)cc1[N+](=O)[O-]	0.7	·	·	·	10.9	0.4	·	·
COc1cc(CC(=O)N2CCN(S(=O)(=O)c3ccc(C(C)C)cc3)CC2)cc(OC)c1OC	7.0	·	·	·	-8.4	-2.1	·	·
OC1CCCN(CC(O)COC(c2ccccc2)c2ccccc2)C1 (centres undefined)	-1.9	-1.2	43.2	29.4*	6.6	-0.9	1.5	2.3
Cc1cc(/C=C2/SC(=S)N(c3cccc(C(F)(F)F)c3)C2=O)c(C)n1-c1cccnc1	37.1	3.1	·	87.7*	-180.5	63.6*	91.6*	98.9*
O=[N+]([O-])c1ccc(N2N=C(c3ccco3)CC2c2ccccc2)cc1 (centres undefined)	·	-1.9	27.4	135.2*	-162.7	49.9*	107.1*	108.2*
N#C/C(=C/c1ccc(N2CCOCC2)o1)c1nc2ccccc2[nH]1	·	5.5	13.5	180.1*	133.7	151.9	163.9*	151.7*
O=C(CSc1ncn[nH]1)Nc1nc(-c2ccccc2)cs1	3.5	4.0	23.3	0.6	10.4	0.7	·	·
CN1C2CCC1/C(=C/c1cccn1C)C(=O)/C2=C\c1cccn1C	·	7.2	32.5	121.4*	135.1	138.1	123.3*	117.1*
N#Cc1ccccc1Cn1c(=O)n(CCC(=O)NCc2ccco2)c(=O)c2ccccc21	-2.3	4.2	-12.2	+	-0.4	0.6	19.8	25.2*
COc1ccc(CN(CCN(C)C)c2ccccn2)cc1	-0.3	-1.0	32.9	3.4	0.5	-1.0	·	·
Cc1ccc(S(=O)(=O)NC(CC(=O)OCc2ccccc2)C(=O)OCc2ccccc2)cc1 (centres undefined)	-2.5	·	·	·	5.1	0.5	·	·
COc1cc(/C=C(\C#N)C(=O)Nc2ccccn2)ccc1O	28.4	10.1	6.3	33.9*	-37.6	9.6	57.2*	63.5*
Cc1cc2oc(=O)cc(CN3CCCCC3)c2cc1C	12.9	1.2	36.0	1.1	6.1	3.5	·	·
